Laboratory results reported in PubChem BioAssay (Tox21).
Values without a mark were called inactive. Records with an inconclusive call do not appear. Entries that show only a call come without a potency. Active and inactive are the calls of the source. Unless noted, calls follow the shape of the dose curve; as a rule, active = well fitted curve in the direction sought with a large enough effect in the repeat runs; inconclusive = weak or mixed curves; inactive = no such curve, though single readings can be large; an effect the other way counts as inactive or inconclusive.

Assays:
[1] = qHTS assay to identify small molecule agonists of the hypoxia (HIF-1) signaling pathway - cell viability counter screen (AID 1224844; calls by dose curve; also: nearly all actives have a fitted effect of over 50% in size; also: potency is read from the fitted curve at half-maximal effect)
In short: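 Viability counter screen: HRE-bla ME-180 cells plated 5 hrs before compound addition, treated 17 hrs at 37C and 5% CO2, then CellTiter-Glo added after the FRET reporter read; luminescence after 30 min.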

[2] = qHTS assay to identify small molecule agonists of the hypoxia (HIF-1) signaling pathway (AID 1224846; active = well fitted activation curve with a large enough effect in the signal ratio in the repeat runs, not every such curve was filed as active; the % refers to the signal ratio)
In short: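 Agonist mode reporter screen. ME-180 cells stably expressing bla under HRE control received test compounds in DMSO for 17 hrs (37C, 5% CO2), and beta-lactamase activity was then detected with the CCF4-AM FRET substrate.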

[3] = qHTS assay to identify small molecule agonists of H2AX - cell viability counter screen (AID 1224847; calls by dose curve; also: top concentration of the series differs between compounds; nearly all actives have a fitted effect of over 30% in size)
In short: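 Cytotoxicity counter screen in wild-type CHO-K1 cells: a 3 hr compound treatment at 37C across 15 concentrations, followed by CellTiter-Glo luminescence to gauge viable cells.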

[4] = qHTS RealTime-Glo MT Cell Viability Assay in HepG2 cells - 24 hour (AID 1224867); also: nearly all actives have a fitted effect of over 50% in size
In short: (§1)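 Luminescence read-out: viable HepG2 cells reduce a prosubstrate to a NanoLuc substrate, giving a signal proportional to live cell number. Reads taken at 0, 8, 16, 24, 32 and 40 h of compound exposure at 37 C.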

[5] = qHTS RealTime-Glo MT Cell Viability Assay in HEK293 cells - 32 hour (AID 1224868); also: top concentration of the series differs between compounds; nearly all actives have a fitted effect of over 50% in size
In short: (§2)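 Nonlytic real-time viability readout: viable cells convert prosubstrate to NanoLuc substrate, giving luminescence proportional to live cell number. HEK293, 600 cells/well, compound added after 5 h, continuous culture at 37 C.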

[6] = A CellTox Green Cytotoxicity Assay to monitor cytotoxicity in HEK293 cells - 0 hour (AID 1224869); also: nearly all actives have a fitted effect of over 50% in size
In short: (§3)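 Dead-cell fluorescence measured kinetically: asymmetric cyanine dye, HEK293, 600 cells/well, 5 h settle, 23 nL cpd/DMSO, 37 C, reads 0–40 h every 8 h.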

[7] = qHTS RealTime-Glo MT Cell Viability Assay in HepG2 cells - 40 hour (AID 1224870); also: nearly all actives have a fitted effect of over 50% in size
In short: (§4)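 HepG2 cells (600/well) mixed with RealTime-Glo MT reagent, settled 5 h at 37 C/5% CO2 before compound addition. Nonlytic NanoLuc luminescence from viable-cell prosubstrate reduction read repeatedly during 40 h treatment at 37 C.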

[8] = A CellTox Green Cytotoxicity Assay to monitor cytotoxicity in HEK293 cells - 40 hour (AID 1224871); also: nearly all actives have a fitted effect of over 45% in size
In short: as §3

[9] = qHTS RealTime-Glo MT Cell Viability Assay in HEK293 cells - 16 hour (AID 1224872)
In short: as §2

[10] = qHTS RealTime-Glo MT Cell Viability Assay in HepG2 cells - 8 hour (AID 1224873); also: nearly all actives have a fitted effect of over 55% in size
In short: as §4

[11] = qHTS RealTime-Glo MT Cell Viability Assay in HEK293 cells - 40 hour (AID 1224874); conditions: RealTime-Glo luminescence; max response: stronger effect = lower value; also: nearly all actives have a fitted effect of over 50% in size
In short: (§5)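 600 HEK293 cells per well, dispensed already mixed with RealTime-Glo MT reagents. Compound dosing came 5 h later. The same wells were read for luminescence at 0, 8, 16, 24, 32 and 40 h of exposure at 37 C.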

[12] = A CellTox Green Cytotoxicity Assay to monitor cytotoxicity in HEK293 cells - 24 hour (AID 1224875); also: nearly all actives have a fitted effect of over 45% in size
In short: as §3

[13] = A CellTox Green Cytotoxicity Assay to monitor cytotoxicity in HepG2 cells - 16 hour (AID 1224876); also: nearly all actives have a fitted effect of over 45% in size
In short: (§6)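 First, HepG2 cells (600/well) mixed with reagent were plated; second, after 5 h at 37 C they received compounds via pintool; third, fluorescence was measured at 0 h through 40 h at 8 h intervals.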

[14] = qHTS RealTime-Glo MT Cell Viability Assay in HepG2 cells - 32 hour (AID 1224877); also: nearly all actives have a fitted effect of over 55% in size
In short: as §1

[15] = A CellTox Green Cytotoxicity Assay to monitor cytotoxicity in HepG2 cells - 24 hour (AID 1224878); also: nearly all actives have a fitted effect of over 45% in size
In short: as §6

[16] = A CellTox Green Cytotoxicity Assay to monitor cytotoxicity in HepG2 cells - 40 hour (AID 1224879); also: nearly all actives have a fitted effect of over 40% in size
In short: as §6

[17] = qHTS RealTime-Glo MT Cell Viability Assay in HEK293 cells - 0 hour (AID 1224880)
In short: as §5

[18] = qHTS assay to identify small molecule antagonists of the estrogen related receptor (ERR) signaling pathway from Tox21 library (AID 1224848); also: nearly all actives have a fitted effect of over 50% in size
In short: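 Compounds dissolved in DMSO are pin-transferred onto ERR reporter cells (2,000 per well) that have settled for 6 h at 37 C. Plates then incubate 18 h at 37 C before ONE-Glo luciferase reagent and a luminescence read 30 min later.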

[19] = qHTS assay to identify small molecule agonists of the estrogen related receptor (ERR) signaling pathway from Tox21 library (AID 1224849; calls by dose curve; also: nearly all actives have a fitted effect of over 15% in size); conditions: ERR reporter cell line, ONE-Glo luciferase, 18 h; at 92.4 µM (top of the series) unless noted
In short: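 Quantitative HTS in agonist format: NTP ERR cell line, compounds transferred in DMSO after 6 h plating, 18 h incubation at 37 C, ONE-Glo luminescence endpoint.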

[20] = qHTS assay to identify small molecule agonists of H2AX (AID 1224845; active = well fitted activation curve with a large enough effect in the signal ratio in the repeat runs, not every such curve was filed as active; the % refers to the signal ratio)
In short: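 Wild-type CHO-K1 cells, plated overnight, exposed 3hr at 37C to 15 concentrations (0.76% DMSO final). Lysed, then HTRF anti-pH2AX (S139) cryptate and anti-H2AX-d2 antibodies, 24 hr room temperature; 665/620 nm emission read.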

## CCOP(=S)(OCC)SCSP(=S)(OCC)OCC
[1]
  Potency: inactive
[2]
  outcome: inactive
[3]
  Potency: inactive
[4]
  Potency: inactive
[5]
  Potency: inactive
[6]
  Potency: inactive
[7]
  Potency: inactive
[8]
  Potency: inactive
[9]
  Potency: inactive
[10]
  Potency: inactive
[11]
  max response: 7.42%
[12]
  Potency: inactive
[13]
  Potency: inactive
[14]
  Potency: inactive
[15]
  Potency: inactive
[16]
  Potency: inactive
[17]
  outcome: inactive

## COC(=O)c1ccccc1S(=O)(=O)NC(=O)Nc1nc(C)cc(C)n1
[1]
  Potency: inactive
[2]
  outcome: inactive
[3]
  Potency: inactive
[4]
  Potency: inactive
[5]
  Potency: inactive
[6]
  Potency: inactive
[7]
  Potency: inactive
[8]
  Potency: inactive
[9]
  Potency: inactive
[10]
  Potency: inactive
[11]
  max response: 7.64%
[12]
  Potency: inactive
[13]
  Potency: inactive
[14]
  Potency: inactive
[15]
  Potency: inactive
[16]
  Potency: inactive
[17]
  outcome: inactive

## COP(=S)(OC)Oc1c(Cl)cc(C)cc1Cl
[1]
  Potency: inactive
[2]
  outcome: inactive
[3]
  Potency: inactive
[18]
  Potency: inactive
[19]
  activity change, positive = activation: 0.872%
[4]
  Potency: inactive
[5]
  Potency: inactive
[6]
  Potency: inactive
[7]
  Potency: inactive
[8]
  Potency: inactive
[9]
  Potency: inactive
[10]
  Potency: inactive
[11]
  max response: 0.348%
[12]
  Potency: inactive
[13]
  Potency: inactive
[14]
  Potency: inactive
[15]
  Potency: inactive
[16]
  Potency: inactive
[17]
  outcome: inactive

## CCCSC(=O)Cl
[1]
  Potency: inactive
[2]
  outcome: inactive
[3]
  Potency: inactive
[4]
  Potency: inactive
[5]
  Potency: inactive
[6]
  Potency: inactive
[7]
  Potency: inactive
[8]
  Potency: inactive
[9]
  Potency: inactive
[10]
  Potency: inactive
[11]
  max response: 9.13%
[12]
  Potency: inactive
[13]
  Potency: inactive
[14]
  Potency: inactive
[15]
  Potency: inactive
[16]
  Potency: inactive
[17]
  outcome: inactive

## NC(=O)c1cc([N+](=O)[O-])cc([N+](=O)[O-])c1
[1]
  Potency: inactive
[2]
  outcome: inactive
[3]
  Potency: inactive
[4]
  Potency: inactive
[5]
  Potency: inactive
[6]
  Potency: inactive
[7]
  Potency: inactive
[8]
  Potency: inactive
[9]
  Potency: inactive
[10]
  Potency: inactive
[11]
  max response: 4.2%
[12]
  Potency: inactive
[13]
  Potency: inactive
[14]
  Potency: inactive
[15]
  Potency: inactive
[16]
  Potency: inactive
[17]
  outcome: inactive

## CNC(=O)N(C)c1nc2ccccc2s1
[1]
  Potency: inactive
[2]
  outcome: inactive
[3]
  Potency: inactive
[19]
  activity change, positive = activation: 89.8% (active)
[4]
  Potency: inactive
[5]
  Potency: inactive
[6]
  Potency: inactive
[8]
  Potency: inactive
[9]
  Potency: inactive
[10]
  Potency: inactive
[11]
  max response: -18.7%
[13]
  Potency: inactive
[14]
  Potency: inactive
[15]
  Potency: inactive
[16]
  Potency: inactive
[17]
  outcome: inactive

## CCC(=O)C(CCN(C)C)(c1ccccc1)c1ccccc1
[1]
  Potency: inactive
[2]
  outcome: inactive
[3]
  Potency: inactive
[4]
  Potency: inactive
[5]
  Potency: inactive
[6]
  Potency: inactive
[7]
  Potency: inactive
[8]
  Potency: inactive
[9]
  Potency: inactive
[10]
  Potency: inactive
[11]
  max response: -20.5%
[12]
  Potency: inactive
[13]
  Potency: inactive
[14]
  Potency: inactive
[15]
  Potency: inactive
[16]
  Potency: inactive
[17]
  outcome: inactive

## N#Cc1c(Cl)cccc1Cl
[1]
  Potency: inactive
[2]
  outcome: inactive
[3]
  Potency: inactive
[19]
  activity change, positive = activation: 7.33%
[4]
  Potency: inactive
[5]
  Potency: inactive
[6]
  Potency: inactive
[7]
  Potency: inactive
[9]
  Potency: inactive
[10]
  Potency: inactive
[11]
  max response: 18.9%
[12]
  Potency: inactive
[13]
  Potency: inactive
[14]
  Potency: inactive
[15]
  Potency: inactive
[16]
  Potency: inactive
[17]
  outcome: inactive

## CCOC(=O)NC(=S)Nc1ccccc1NC(=S)NC(=O)OCC
[1]
  Potency: inactive
[2]
  outcome: inactive
[3]
  Potency: inactive
[19]
  activity change, positive = activation: 11.4% (active)
[4]
  Potency: inactive
[6]
  Potency: inactive
[7]
  Potency: inactive
[8]
  Potency: inactive
[9]
  Potency: inactive
[10]
  Potency: inactive
[13]
  Potency: inactive
[14]
  Potency: inactive
[15]
  Potency: inactive
[17]
  outcome: inactive

## O=[N+]([O-])c1ccc(CBr)cc1
[1]
  Potency: 24.2 µM (active)
[20]
  Potency: inactive
[3]
  Potency: inactive
[5]
  Potency: inactive
[6]
  Potency: inactive
[7]
  Potency: inactive
[8]
  Potency: inactive
[9]
  Potency: inactive
[10]
  Potency: inactive
[11]
  max response: 12.7%
[12]
  Potency: inactive
[13]
  Potency: inactive
[14]
  Potency: inactive
[15]
  Potency: inactive
[16]
  Potency: inactive
[17]
  outcome: inactive

## O=C1OC(CCN2CCCCC2)OC1(c1ccccc1)c1ccccc1 (centres undefined)
[1]
  Potency: inactive
[2]
  outcome: inactive
[3]
  Potency: inactive
[4]
  Potency: inactive
[5]
  Potency: inactive
[6]
  Potency: inactive
[7]
  Potency: inactive
[8]
  Potency: inactive
[9]
  Potency: inactive
[10]
  Potency: inactive
[11]
  max response: 5.83%
[13]
  Potency: inactive
[14]
  Potency: inactive
[15]
  Potency: inactive
[17]
  outcome: inactive

## COC(=O)C(C)Oc1ccc(Oc2ccc(Cl)cc2Cl)cc1 (centres undefined)
[1]
  Potency: inactive
[2]
  outcome: inactive
[3]
  Potency: inactive
[19]
  activity change, positive = activation: -14.6%
[4]
  Potency: inactive
[5]
  Potency: inactive
[6]
  Potency: inactive
[7]
  Potency: inactive
[8]
  Potency: inactive
[9]
  Potency: inactive
[10]
  Potency: inactive
[11]
  max response: -8.07%
[12]
  Potency: inactive
[13]
  Potency: inactive
[14]
  Potency: inactive
[15]
  Potency: inactive
[16]
  Potency: inactive
[17]
  outcome: inactive

## CCCCc1c(C)nc(NCC)[nH]c1=O
[1]
  Potency: inactive
[2]
  outcome: inactive
[3]
  Potency: inactive
[18]
  Potency: inactive
[19]
  activity change, positive = activation: 5.33%
[4]
  Potency: inactive
[6]
  Potency: inactive
[7]
  Potency: inactive
[8]
  Potency: inactive
[10]
  Potency: inactive
[12]
  Potency: inactive
[13]
  Potency: inactive
[14]
  Potency: inactive
[17]
  outcome: inactive

## C=C(C)[C@@H]1CC=C(C=O)CC1
[1]
  Potency: inactive
[2]
  outcome: inactive
[3]
  Potency: inactive
[19]
  activity change, positive = activation: -5.19%
[5]
  Potency: inactive
[6]
  Potency: inactive
[7]
  Potency: inactive
[8]
  Potency: inactive
[9]
  Potency: inactive
[10]
  Potency: inactive
[11]
  max response: -6.37%
[13]
  Potency: inactive
[14]
  Potency: inactive
[15]
  Potency: inactive
[16]
  Potency: inactive
[17]
  outcome: inactive

## CCS(=O)(=O)CCSP(=O)(OC)OC
[1]
  Potency: inactive
[2]
  outcome: inactive
[3]
  Potency: inactive
[18]
  Potency: inactive
[19]
  activity change, positive = activation: 13.8%
[4]
  Potency: inactive
[5]
  Potency: inactive
[6]
  Potency: inactive
[7]
  Potency: inactive
[8]
  Potency: inactive
[9]
  Potency: inactive
[10]
  Potency: inactive
[11]
  max response: 10.4%
[12]
  Potency: inactive
[13]
  Potency: inactive
[14]
  Potency: inactive
[15]
  Potency: inactive
[16]
  Potency: inactive
[17]
  outcome: inactive
